The campaign covered roughly 310,000 compounds. About 14,000 (4.5%) showed an effect of 50% or more. Effects have a minus sign here. Only a selection was taken, and strong results are over-represented in it overall.
Target: human ether-à-go-go-related gene (hERG) potassium channel (human, UniProt Q12809)
Assay: primary screen, population patch clamp on CHO cells stably expressing hERG; higher = less effect of the substance
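Further: peak tail current of the secondary pulse compared with the same well before compound.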

Sequence of human ether-à-go-go-related gene (hERG) potassium channel (Q12809 whole entry, looked up): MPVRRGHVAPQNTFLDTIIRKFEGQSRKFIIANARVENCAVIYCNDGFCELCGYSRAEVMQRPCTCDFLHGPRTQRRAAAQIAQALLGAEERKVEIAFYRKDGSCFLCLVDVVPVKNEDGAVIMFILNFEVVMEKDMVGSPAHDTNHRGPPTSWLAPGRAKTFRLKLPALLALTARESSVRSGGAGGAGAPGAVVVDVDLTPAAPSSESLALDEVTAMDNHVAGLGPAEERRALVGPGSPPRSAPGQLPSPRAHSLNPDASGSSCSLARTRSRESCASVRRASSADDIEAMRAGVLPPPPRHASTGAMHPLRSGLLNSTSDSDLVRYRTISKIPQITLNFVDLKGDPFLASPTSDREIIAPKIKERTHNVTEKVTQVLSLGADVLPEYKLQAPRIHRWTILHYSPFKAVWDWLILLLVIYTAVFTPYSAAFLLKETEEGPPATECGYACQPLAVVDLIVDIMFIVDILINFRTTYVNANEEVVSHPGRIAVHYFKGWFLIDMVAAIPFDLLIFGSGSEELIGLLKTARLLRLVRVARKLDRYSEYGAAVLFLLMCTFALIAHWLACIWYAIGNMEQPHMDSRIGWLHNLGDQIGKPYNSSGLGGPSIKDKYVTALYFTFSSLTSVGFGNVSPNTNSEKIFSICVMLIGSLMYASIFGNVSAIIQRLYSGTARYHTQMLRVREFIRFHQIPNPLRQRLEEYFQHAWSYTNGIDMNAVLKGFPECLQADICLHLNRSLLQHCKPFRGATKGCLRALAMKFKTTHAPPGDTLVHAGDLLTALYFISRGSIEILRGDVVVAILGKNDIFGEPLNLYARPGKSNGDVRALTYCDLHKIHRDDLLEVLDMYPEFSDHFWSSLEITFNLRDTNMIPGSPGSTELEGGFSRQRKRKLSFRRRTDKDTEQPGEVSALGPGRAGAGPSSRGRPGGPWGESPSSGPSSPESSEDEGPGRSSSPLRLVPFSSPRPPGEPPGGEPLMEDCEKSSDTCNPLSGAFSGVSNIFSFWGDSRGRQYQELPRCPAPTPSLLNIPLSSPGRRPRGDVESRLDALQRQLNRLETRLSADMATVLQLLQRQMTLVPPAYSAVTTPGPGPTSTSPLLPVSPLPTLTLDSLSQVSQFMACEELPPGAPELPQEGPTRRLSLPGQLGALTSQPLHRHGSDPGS

| SMILES | hERG current change (%, negative = inhibition) at 10uM |
| --- | --- |
| CC(C)NCCCOc1ccc(Cl)cc1Br.O=C(O)C(=O)O | -54.4% |
| CC(C)CNc1nnnc2c1sc1nc(N3CCOCC3)c3c(c12)CC(C)(C)SC3 | -20.8% |
| O=S(=O)(c1ccc(Cl)cc1)c1nc(-c2ccccc2F)oc1NCCCN1CCOCC1 | -10.4% |
| Cc1ccc(Cl)cc1N1CCN(CC(=O)Nc2ccc(CN3CCCCC3)cc2)CC1.Cl | -71.1% |
| CC(=O)c1ccc(N2CCN(C(=O)/C=C/c3ccc4ccccc4n3)CC2)cc1 | -54.4% |
| Cc1ccc(C(=O)Nc2cccc(C(=O)O)c2)cc1 | 14.4% |
| C=CCNC(=O)CN(CCc1ccccc1)S(=O)(=O)c1ccccc1 | -17.6% |
| COc1cc(OC)nc(NC(=S)NC(=O)c2ccccc2)n1 | 23.1% |
| Cc1ccc(C(=O)NNC(=O)c2cccc(S(=O)(=O)N3CCN(c4ccccc4)CC3)c2)cc1 | -25.4% |
| O=C(O)CC(NC(=O)COc1ccccc1)c1cccc([N+](=O)[O-])c1 (centres unmarked) | 18.8% |
| CC(=O)N1CCN(C(=O)c2cccc(S(=O)(=O)NCc3ccccc3)c2)CC1 | 5.5% |
| c1ccc(Cn2nnc3cnccc32)cc1 | 2.3% |
| COc1cc(OC)cc(-c2n[nH]c(=S)n2-c2ccc3c(c2)OCO3)c1 | 15.4% |
| COc1ccc(NC(=O)c2nc(C)n(-c3ccc([N+](=O)[O-])cc3)n2)cc1 | -44.9% |
| O=C(Cc1ccc(S(=O)(=O)N2CCOCC2)s1)NCCC(c1ccccc1)c1ccccc1 | -54.8% |
| CCCCn1c(CCNC(=O)CCC)nc2ccccc21 | -7.83% |
| CC(C)=CCN1CCN(Cc2cc(F)ccc2-n2nc(C)cc2C)CC1CCO (centres unmarked) | -25% |
| CCOC(=O)C1C(=O)NC(N2CCCCC2)=NC1c1ccco1 (centres unmarked) | 8.22% |
| COc1ccccc1N(CC(O)CN1CCCCC1)S(=O)(=O)c1ccc(C)cc1 (centres unmarked) | -29.7% |
| CCCCN(CCCC)CC(O)COc1ccccc1C(=O)Nc1ccccc1 (centres unmarked) | -98.7% |
| O=c1c2ccccc2nc2c3ccccc3c(NCCN3CCOCC3)nn12 | -72.2% |
| CC(CCc1ccc(O)cc1)NC(c1ccccc1)c1ccc(Cl)cc1 (centres unmarked) | -14.3% |

| SMILES | hERG current change (%, negative = inhibition) at 10uM |
| --- | --- |
| CC(=O)c1cccc(NC(=O)COC(=O)c2ccccc2C)c1 | -14.4% |
| O=C(N/C(=C/C=C/c1ccccc1)C(=O)N1CCCCC1)c1ccc([N+](=O)[O-])cc1 | -72.8% |
| O=C(CCC(=O)N1CCN(S(=O)(=O)c2ccc(Cl)cc2)CC1)NC1CCCc2ccccc21 (centres unmarked) | -52.6% |
| CCn1cc(C(=O)NCc2ccco2)c(=O)c2cc(F)c(N3CCN(C(=O)c4ccco4)CC3)cc21 | -26.4% |
| CN(C)/C=C(/C(=O)c1ccc(Cl)c(Cl)c1)c1nnnn1-c1ccccc1 | 9.85% |
| COc1ccc2c(c1)[nH]c1c(C)nccc12.Cl | -28% |
| Cc1ccc(CCN2CC(C(=O)NCCCN3CCN(C)CC3)CC2=O)cc1 (centres unmarked) | -8.81% |
| CC(C)c1ccc(S(=O)(=O)N2CCN(C(C)C(=O)N3CCCC3)CC2)cc1 (centres unmarked) | -11.8% |
| Cc1cc2nc(CCN3CCOCC3)n(S(=O)(=O)c3ccc(C(C)(C)C)cc3)c2cc1C | -3.7% |
| COc1ccc(OC)c(/C=N/N2CCN(c3ccc(Cl)cc3)CC2)c1 | 8.58% |
| O=C(NC1CC2CCCC(C1)N2Cc1ccccc1)c1cccc(Cl)c1 (centres unmarked) | -57.9% |
| Cc1ccc(OCC(O)Cn2c3ccccc3c3ccccc32)cc1 (centres unmarked) | 8.1% |
| CCc1cc(=O)oc2cc3occ(-c4ccc(OC)c(F)c4)c3cc12 | 2% |
| N/C(=N\OC(=O)COc1ccc(Cl)cc1Br)c1cccnc1 | -8.3% |
| O=C(N/N=C/c1ccncc1)c1ccc(COc2cccc3cccnc23)cc1 | -45.6% |
| C/C(CC(=O)NC(C)(C)C)=N\NC(N)=S | 20% |
| Cc1cccc(NC(=O)CSc2nnc(C)c(C)n2)c1 | 15.3% |
| NC(=O)c1nsc(C(=O)N(c2ccc(F)cc2)C(C(=O)NC2CCCC2)c2ccncc2)c1N (centres unmarked) | -0.193% |
| O=C(c1ccccc1)c1ccc(OCC(O)CN2CCCCC2)cc1 (centres unmarked) | -39.9% |
| COc1ccc(F)cc1CN1CCN(c2ncnc3scc(-c4ccccc4)c23)CC1 | -41.6% |
| CCn1cnc2cc(NCc3ccncc3)ccc21 | 6.89% |
| CCCCCNC(=O)C1c2ccccc2Oc2ccccc21 | 2.44% |
